This is part of a sample that, as a whole, favours compounds with a hit. Of some 79,000 tested, about 15% had one in any assay. Unmarked numbers belong to inactive results. Activity calls are given as the source filed them. No stated cut-off is given here; in the data, active means growth inhibition above about 70%; inactive means the rest.

The nature of this assay: NCI Yeast Anticancer Drug Screen. Data for the sgs1 mgt1 strain (AID 161).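 Further: 0% = growth of cultures given vehicle only.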 As to conditions: S. cerevisiae sgs1 mgt1 strain, at 50.0 µM, active compounds read high. In outline:
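Yeast cells carrying a defined DNA-repair defect were exposed to test compounds. Growth inhibition was measured relative to vehicle-treated controls.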
On to `CC(C)C1OCC(CO)([N+](=O)[O-])CO1` (stereo not drawn), for which the growth inhibition was -21.8%. As for `CSc1nc(C)c2c(n1)N(c1ccc(Cl)cc1)CC2`, the growth inhibition is -16.5%. Turning to `CCc1cccc(CC)c1NC(=O)/C=C/C(=O)O`, the growth inhibition is -4.75%. Turning to `CCn1c(S)c(N=NC(=S)c2ccc3ccccc3n2)c2ccccc21`, the growth inhibition was 27.8%. With `O=C(O)CNC(=O)NC(Cc1ccccc1)C(=O)O` (stereo not drawn), the growth inhibition was -0.45%.

For `OC/C(I)=C(I)\C(I)=C(\I)CO`, the growth inhibition is 99.5% (active).

As to `CC(=O)C(N)=NCc1ccccc1`, the growth inhibition was -10.7%. For `Cc1cc2ccccc2nc1-c1ccncc1`, the growth inhibition was -7.35%. Then `CC(C)(C)C1=NC(S)NC(CCC(=O)Nc2ccccc2[N+](=O)[O-])=C1` (stereo not drawn), with -0.4%. `COc1ccc2cc(C(=O)c3ccccc3)c(=O)oc2c1`: the growth inhibition was 18.8%. `CCCCCCC1=CCCC1=O`: the growth inhibition was -3.35%.

For `N#Cc1cccc(O)c1`, the growth inhibition was -2.45%. Then `O=C(c1nc2ccccc2[nH]c1=O)C(O)c1ccccc1` (stereo not drawn), with -3.1%; and `O=c1[nH]c2cc([N+](=O)[O-])ccc2nc1/C(=N/Nc1ccccc1)C(O)c1ccco1` (stereo not drawn), with 9.2%.

Take `CSc1ccc(OC(=O)Nc2ccc(Cl)c(Cl)c2)cc1C`: the growth inhibition is 96.9% (active).

As to `Cc1cc(O)c(C(C)C)cc1NC(=S)Nc1ccc(S(=O)(=O)c2ccc(NC(=S)Nc3cc(C(C)C)c(O)cc3C)cc2)cc1`, the growth inhibition was 36.9%. In the case of `CC1=C/C(=N\O)C(C(O)(C(F)(F)F)C(F)(F)F)C(C)(C)C1` (stereo not drawn), the growth inhibition was -17.4%. With `COc1cc2c(cc1OC)C(O)C(O)(CO)C(C(=O)O)C2c1cc(OC)c(OC)c(OC)c1` (stereo not drawn), the growth inhibition was 12.1%.

Values taken from PubChem BioAssay (NCI).
